Screening results (PubChem)
Compounds with a hit are over-represented: about 7.1% of the library has one in this group of screens.
MCF10A rereplic – DNA re-replication induction in MCF 10a cells; Potency, µM (top dose mostly 46.1 µM), hits mostly activators; MCF 10A DNA re-replication, Hoechst nuclear intensity, 48 h; 350,000 tested, 2.9% active; further: nearly all actives have a fitted effect of over 50% in size
ATXN2 expr inh – reduces ATXN2 reporter expression in HEK-293 cells | HEK-293 ATXN2-luciferase reporter, luminescence, 24 h | Potency, µM (doses to about 57 µM), actives largely listed as inhibitors | 360,000 tested, 0.72% active | AID 1745845; further: nearly all actives have a fitted effect of over 55% in size
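qHTS (up to 57 uM final) was run with 24 h compound exposure of reporter cells at 37 °C. Each well was multiplexed: SteadyGlo luminescence measured ATXN2-luciferase expression after a fluorogenic Gly-Phe-AFC viability readout (25 uM final).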
ATXN viability – reduces viability in counter-screen for ATXN expression inhibitors; S2 cells (HEK-293 line with an ATXN2-luciferase reporter) viability, CellTiter-Fluor protease fluorescence, 24 h; Potency, µM (series often up to 56.7 µM), actives largely listed as cytotoxic; 400,000 tested, 0.49% active; further: nearly all actives have a fitted effect of over 40% in size
IL1B secr inh – blocks inflammasome-driven IL-1 beta release | THP-1 LPS/ATP IL-1B secretion, AlphaLISA, 16 h; active compounds read low | activity change, % at 57.5 µM | 360,000 tested, 4.7% active | AID 743279; in the data active means activity change below about -50%; inconclusive means mostly about -30% to -49%
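THP-1 cells pretreated 1 hr with compounds (up to 57.5 uM final), then stimulated with LPS (250 ng/mL final) plus ATP (1.25 mM final); secreted IL-1B measured by AlphaLISA after 16 hr, decreased signal indicating inhibition.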
PINK1 expr mod – changes PINK1 expression; PINK1 immunofluorescence, high-content cytometry, 24 h; Potency, µM (top dose mostly 76.6 µM), usual class: activators; 410,000 tested, 0.2% active; active means well fitted activation curve with a large enough effect; inconclusive means small, poorly fitted or top-dose-only effect; cell line not stated here; further: nearly all actives have a fitted effect of over 65% in size
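Cells are seeded, rested 12 hours, then given compound at five concentrations or DMSO for 24 hours. After fixation, blocking and antibody staining, PINK1 amount and mitochondrial localization are scored; CCCP serves as control.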
SW480 rereplic – inducers of DNA re-replication in SW480 colon cancer cells; SW480 DNA re-replication, Hoechst DNA content imaging, 48 h; Potency, µM (series often up to 46.1 µM), hits mostly activators; 340,000 tested, 1.8% active; AID 624297; further: nearly all actives have a fitted effect of over 55% in size
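Quantitative HTS format with DMSO vehicle controls; 48 hr drug incubation at 37 C, then 40 min Hoechst staining and scanning imager measurement at 405 nm excitation.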
Hits are given with their value; 0 = inactive; ? = inconclusive; - = not tested or not shown; ! = not confirmed by another sample; [ ] = dose if it differs, or a comment. Unless noted, the call rests on the fitted dose curve; in most records, active means well fitted curve in the direction sought with a large enough effect; inconclusive means small, poorly fitted or top-dose-only effect, or another doubt; inactive means no such curve, though single readings can be large; an effect the other way counts as inactive or inconclusive.

SMILES	MCF10A rereplic	ATXN2 expr inh	ATXN viability	IL1B secr inh	PINK1 expr mod	SW480 rereplic
CN1CCC(NC(=O)c2cccc(Oc3ccccc3)c2)CC1	0	0	0	0	0	0
COC(=O)c1scc(-c2ccc(C)cc2)c1S(=O)(=O)N1CCN(c2ccccc2F)CC1	-	0	0	-	0	-
Cc1cc(NC(=O)COn2nnc3ccc(S(C)(=O)=O)cc32)ccc1Br	0	-	?	0	0	0
COc1ccc(COc2ccsc2C(=O)Nc2ccc(Cl)cc2)cc1	18µM	0	?	0	0	?
O=C(Nc1cccc(S(=O)(=O)c2cccc(NC(=O)C3CC3)c2)c1)C1CC1	0	0	0	-73.9	0	0
CCCCc1ccc(C(=O)COC(=O)c2ccc3nc(C)c(C)nc3c2)cc1	-	-	-	-	0	-
COc1ccc(N2CC(NC(=O)C(=O)c3c[nH]c4ccccc34)CC2=O)cc1 (centres undefined)	-	-	-	-	0	-
C#Cc1cccc(Nc2ncnc3cc(OC)c(OCCCCCCC(=O)NO)cc23)c1	-	0	-	-	-	-
CC(O)CNCCNCc1c(OCc2ccccc2)ccc2ccccc12 (centres undefined)	?	25µM	?	-87	0	0
Cc1cccc(NC(=O)C2CCC(CNS(=O)(=O)c3csc(C(N)=O)c3)CC2)c1C (centres undefined)	-	0	0	-	0	-
COc1ccc(S(=O)(=O)N2CCC[C@H]2C(=O)N2CCC[C@H]2C(=O)NCc2ccccc2)cc1C	-	0	0	0	0	-
Cc1ccc(C)c(C(=O)CSc2nc3cc(C(=O)NC4CCCC4)ccc3c(=O)n2CC2CCCO2)c1 (centres undefined)	-	0	0	-	0	-
COc1ccc(-c2cc(C(F)F)n3ncc(C(=O)N4CCc5ccccc54)c3n2)cc1	4.6µM	-	0	0	0	7.3µM
CCC(C)(C)n1nnnc1C(c1cc2cc(C)cc(C)c2[nH]c1=O)N1CCCC1 (centres undefined)	?	0	0	-50.6	0	0
C[C@@H]1CN([C@H](C)CO)C(=O)c2cc(NC(=O)Nc3ccc(C(F)(F)F)cc3)ccc2O[C@H]1CN(C)Cc1ccc(Cl)c(Cl)c1	?	?	13µM	-80	?	0
CCOc1ccc(N(C(=O)c2ccc(Cl)cc2)S(=O)(=O)c2ccc3c(c2)n(C)c(=O)n3C)cc1	-	0	0	-	0	-
CCN1CC=C2C(C1)C(c1ccc(Cl)s1)C(C#N)=C(N)C2(C#N)C#N (centres undefined)	0	0	?	0	6.3µM	0
NC(=O)c1ccsc1NC(=O)c1ccc([N+](=O)[O-])o1	3.7µM	0	0	-68	0	?
COc1ccc(NC(=O)c2cc(S(=O)(=O)NCCC3=CCCCC3)ccc2F)cc1	-	?	?	-	0	-
CCC(=O)N1CCN(c2ccc(-n3c(=O)ccc4cnc5ccc(-c6cnc7ccccc7c6)cc5c43)cc2C(F)(F)F)CC1	-	0	-	-	-	-
C[C@@H]1CC(=O)NN=C1c1ccc(NN=C(C#N)C#N)cc1	-	27µM!	25µM	-	-	-
CSc1ccc2c(c1)C(N1CCN(C)CC1)Cc1ccc(F)cc1S2 (centres undefined)	?	-	0	-55.8	0	?
O=C(CCl)NC(Cc1ccccc1)c1ccccc1 (centres undefined)	?	?	?	-95.4	0	16.4µM
Cc1nn(C)c(C)c1/C=N/NC(=O)c1csc2ccccc12	0	0	0	0	0	0[9.22 µM]
CCOC(=O)c1cc(C)n(CC2CCC(C(=O)Nc3ccc(Cl)cc3)CC2)c1C (centres undefined)	-	-	-	-	0	-
SMILES	MCF10A rereplic	ATXN2 expr inh	ATXN viability	IL1B secr inh	PINK1 expr mod	SW480 rereplic
COc1ccc(-c2noc(CSc3nnc(-c4ccncc4)n3-c3ccc(C)cc3)n2)cc1OC	-	0	0	-	0	-
CC(=O)c1cccc(NC(=O)Cn2nc(C)n3cccc3c2=O)c1	-	-	-	-	0	-
CCO[C@@H]1OC(C(=O)N2CCN(Cc3ccc4c(c3)OCO4)CC2)=C[C@H](C2CCCCC2)[C@H]1CCCO	0	?	18µM	-60	0	0
Cc1ccc(Cl)cc1N1CCN(C(=O)C2CCN(S(=O)(=O)Cc3ccccc3)CC2)CC1	-	0	0	-	0	-
Cc1ccc(-c2nc3sc(CCNC(=O)c4ccc(F)c(F)c4)c(C)n3n2)cc1	-	0	0	-	0	-
O=C(NCCOc1ccccc1)c1cccc2c1C(=O)c1ccc(Cl)cc1S2(=O)=O	0	?	?	-81	0	0
COc1ccccc1CNC(=O)C(=O)NCC(c1cccnc1)N1CCN(c2ccc(F)cc2)CC1 (centres undefined)	-	0	0	-	0	-
COc1ccccc1-c1cn[nH]c1-c1ccc(OCc2ccc(F)cc2)cc1O	?	0	0	-51.6	0	0
CN(C)S(=O)(=O)c1ccc(C(=O)Nc2nnc(-c3ccco3)o2)cc1	?	0	0	0	0	?
O=C(CS(=O)c1ccc(C(F)(F)F)cc1[N+](=O)[O-])Oc1ccc(Cl)cc1 (centres undefined)	13µM	0	?	-97.5	0	?
COc1ccc(CCN(C)C(=O)c2cnn(-c3nccc(-c4ccc(C)o4)n3)c2C)cc1OC	-	-	0	-	0	-
CC(=O)Nc1ccc(S(=O)(=O)N2CCN(CC3CC4C=CC3C4)CC2)cc1 (centres undefined)	0	-	0	0	0	1.3µM
Cc1nn(C)c2c1c(-c1ccccc1)cc(=O)n2CC(=O)NC(C)c1ccccc1 (centres undefined)	-	0	?	-	0	-
CCCOc1cccc(C2C(C(=O)c3cc4ccccc4o3)=C(O)C(=O)N2c2cc(C)on2)c1 (centres undefined)	5.8µM	-	0	0	?	0
CN1CCc2c(sc(NC(=O)c3cc(Cl)sc3Cl)c2C(N)=O)C1	23µM	0	0	-91	0	?
Cc1ccc(S(=O)(=O)Nc2cccc(C(=O)NCC(c3ccco3)N3CCCCC3)c2)cc1F (centres undefined)	?	0	?	-66	0	0
CC(NC(=O)c1cccc(NC(=O)c2nsc3ccccc23)c1)c1ccccc1 (centres undefined)	-	0	0	-	0	-
Cc1nn(-c2ccccc2)c2nc(-c3ccco3)cc(C(=O)O)c12	?	0	0	0	0	0
Fc1ccc(CNCCC(Cc2ccccc2)c2ccco2)cc1 (centres undefined)	0	0	0	-79.7	0	0
COc1cc(-c2nnc(Sc3ccc(C(F)(F)F)cc3[N+](=O)[O-])o2)cc(OC)c1OC	18µM	0	0	?	0	?
COc1ccc(NS(=O)(=O)c2ccc(NC(=O)N3CCCC3)cc2)cc1	-	0	0	-	0	-
CCOc1cccc(C2C=C(c3ccc4c(c3)OCO4)NC(c3ccc(Br)cc3)N2)c1O (centres undefined)	-	-	-	-	0	-
COc1cc2c(C(=O)N(C)c3cccc(C(F)(F)F)c3)cn(CC(C)C)c(=O)c2cc1OC	-	0	0	-	0	-
Cc1nn(C)c(C)c1/C=C/C(=O)c1ccc(Cl)cc1Cl	0	0	0	-68	0	0
O=C(C=Cc1ccc(CN(CCO)CCc2c[nH]c3ccccc23)cc1)NO	-	0	-	-	-	-
COc1cc(NC(=O)CSc2nc(C)c(C(=O)Nc3ccccc3)c(-c3ccc(OC)c(OC)c3)c2C#N)c(OC)cc1Cl	-	0	0	-	0	-
Cc1ccc(C)c(-n2ccnc2SCC(=O)c2c(N)n(C3CC3)c(=O)[nH]c2=O)c1	0	0	0	0	0	18µM
CCOC(=O)c1c(N)sc(C(O)(C(F)(F)F)C(F)(F)F)c1-c1ccc(Cl)cc1	14.6µM	0	0	0	0	?
CCc1nc(N2CCN(C(=O)CCl)CC2)c2c3c(sc2n1)CC(C)CC3 (centres undefined)	?	0	-	-96	0	?
